Assay results as given in the supplement of paper PMC3898565.
± gives the uncertainty stated by the source.

Tested on: U87
Assay: cell viability relative to vehicle control; higher = less growth inhibition (less active)
Settings: 10 µM; 72 h
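Note: viable cell number estimated from Alamar Blue fluorescence read at 560/90, part of a single-dose primary screen of an FDA-approved drug library.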

**Q.** How did the cell viability turn out when `OCc1cc(C(O)CNCCCCCCOCCCCc2ccccc2)ccc1O` (centres undefined) [Salmeterol] was run?
**A.** 106 ± 1.1%

**Q.** With `Clc1ccccc1C(c1ccccc1)(c1ccccc1)n1ccnc1` as the compound, how does the cell viability read?
**A.** 107.5 ± 0.99%

**Q.** For `CCOC(=O)C1(CCCCCCOc2ccc(Cl)cc2)CO1` (centres undefined), which cell viability is on record?
**A.** 106 ± 1.7%

**Q.** `CC(C)NCC(O)COc1ccc(COCCOC(C)C)cc1` (centres undefined) was tested. Which cell viability did it give?
**A.** 104 ± 2.4%

**Q.** How did the cell viability turn out when `CC(=O)O[C@]1(C(C)=O)CC[C@H]2[C@@H]3C=C(C)C4=CC(=O)CC[C@]4(C)[C@H]3CC[C@@]21C` was run?
**A.** 101 ± 1.2%

**Q.** `O=C(O)CCNC(=O)c1ccc(/N=N/c2ccc(O)c(C(=O)O)c2)cc1` was tested. Which cell viability did it give?
**A.** 99.6 ± 1.4%

**Q.** `CC(C(=O)O)c1ccc(-c2ccccc2)c(F)c1` (centres undefined) [Flurbiprofen] was tested. Which cell viability did it give?
**A.** 105 ± 12%

**Q.** For `CCCCC(=O)N(Cc1ccc(-c2ccccc2-c2nnn[nH]2)cc1)[C@H](C(=O)O)C(C)C`, which cell viability is on record?
**A.** 108 ± 3%

**Q.** For `CCCc1nc2c(C)cc(-c3nc4ccccc4n3C)cc2n1Cc1ccc(-c2ccccc2C(=O)O)cc1`, which cell viability is on record?
**A.** 98.3 ± 2.2%

**Q.** Which cell viability does the source give for `COc1ccc2c(c1)c(CC(=O)O)c(C)n2C(=O)c1ccc(Cl)cc1` [Indomethacin] here?
**A.** 105.6 ± 0.41%

**Q.** How did the cell viability turn out when `O=C1c2c(O)cc(O)cc2O[C@H](c2ccc(O)c(O)c2)[C@H]1O` was run?
**A.** 90.7 ± 4.5%

**Q.** With `CO[C@@H]1[C@@H](O[C@@H]2O[C@H](C)[C@@H](O[C@H]3C[C@@](C)(O)[C@@H](OC(=O)CC(C)C)[C@H](C)O3)[C@H](N(C)C)[C@H]2O)[C@@H](CC=O)C[C@@H](C)[C@@H](O)/C=C/C=C/C[C@@H](C)OC(=O)C[C@H]1O` as the compound, how does the cell viability read?
**A.** 102 ± 2.2%

**Q.** For `CN(C)CCC[C@@]1(c2ccc(F)cc2)OCc2cc(C#N)ccc21`, which cell viability is on record?
**A.** 103 ± 1.9%

**Q.** How did the cell viability turn out when `CC(COc1ccccc1Cc1ccccc1)N1CCCCC1` (centres undefined) was run?
**A.** 102.4 ± 0.48%

**Q.** How did the cell viability turn out when `Cn1nnc2c(C(N)=O)ncn2c1=O` was run?
**A.** 106 ± 1.3%

**Q.** For `Cc1ccc(O)c([C@H](CCN(C(C)C)C(C)C)c2ccccc2)c1`, which cell viability is on record?
**A.** 103.8 ± 0.47%

**Q.** For `CCCN[C@H]1CCc2nc(N)sc2C1` [Pramipexole], which cell viability is on record?
**A.** 92.5 ± 8.8%

**Q.** For `C[C@H]1COc2c(N3CCN(C)CC3)c(F)cc3c(=O)c(C(=O)O)cn1c23`, which cell viability is on record?
**A.** 102.8 ± 0.96%

**Q.** How did the cell viability turn out when `Nc1ccc2cn[nH]c2c1` was run?
**A.** 108 ± 2.4%

**Q.** For `CC(C)C[C@H](NC(=O)[C@@H](O)[C@H](N)Cc1ccccc1)C(=O)O`, which cell viability is on record?
**A.** 97.13 ± 0.56%

**Q.** `OCCN1C[C@H](O)[C@@H](O)[C@H](O)[C@H]1CO` was tested. Which cell viability did it give?
**A.** 123 ± 2.4%

**Q.** With `Cc1c(O)c(=O)ccn1C` as the compound, how does the cell viability read?
**A.** 102 ± 5.2%

**Q.** With `Cc1cc2c(s1)Nc1ccccc1N=C2N1CCN(C)CC1` as the compound, how does the cell viability read?
**A.** 108 ± 1.7%

**Q.** `CCN1CC(CCN2CCOCC2)C(c2ccccc2)(c2ccccc2)C1=O` (centres undefined) was tested. Which cell viability did it give?
**A.** 104 ± 1.3%

**Q.** For `CN(C)CCC(c1ccc(Cl)cc1)c1ccccn1` (centres undefined) [Chlorpheniramine], which cell viability is on record?
**A.** 109 ± 2.8%

**Q.** For `Fc1ccc([C@@H]2CCNC[C@H]2COc2ccc3c(c2)OCO3)cc1` [Paroxetine], which cell viability is on record?
**A.** 101 ± 1.2%

**Q.** For `N[C@@H]1CONC1=O`, which cell viability is on record?
**A.** 96.3 ± 5%

**Q.** With `O=c1c(O[C@@H]2O[C@H](CO)[C@H](O)[C@H](O)[C@H]2O)c(-c2ccc(O)c(O)c2)oc2cc(O)cc(O)c12` as the compound, how does the cell viability read?
**A.** 106 ± 1.8%

**Q.** With `O=c1[nH]c(=O)n(C2CCCO2)cc1F` (centres undefined) as the compound, how does the cell viability read?
**A.** 96.728 ± 0.044%

**Q.** With `CN1CCN(c2c(F)cc3c(=O)c(C(=O)O)cn4c3c2SCC4)CC1` as the compound, how does the cell viability read?
**A.** 99.9 ± 1.7%

**Q.** How did the cell viability turn out when `CCC1=C(C)CN(C(=O)NCCc2ccc(S(=O)(=O)NC(=O)N[C@H]3CC[C@H](C)CC3)cc2)C1=O` was run?
**A.** 105 ± 2.2%

**Q.** `Cc1onc(-c2ccccc2)c1-c1ccc(S(N)(=O)=O)cc1` was tested. Which cell viability did it give?
**A.** 106.8 ± 0.6%

**Q.** Which cell viability does the source give for `CCCCc1oc2ccccc2c1C(=O)c1cc(I)c(OCCN(CC)CC)c(I)c1` [Amiodarone] here?
**A.** 105 ± 1.1%

**Q.** `Cc1sc(N)c(C(=O)c2cccc(C(F)(F)F)c2)c1C` was tested. Which cell viability did it give?
**A.** 109 ± 1.8%

**Q.** How did the cell viability turn out when `COc1ccccc1N1CCN(CC(O)COc2cccc3ccccc23)CC1` (centres undefined) was run?
**A.** 99.6 ± 1.9%

**Q.** How did the cell viability turn out when `CCC(=O)NS(=O)(=O)c1ccc(-c2c(-c3ccccc3)noc2C)cc1` was run?
**A.** 108.7 ± 0.37%

**Q.** How did the cell viability turn out when `CC(C(O)c1ccc(O)cc1)N1CCC(Cc2ccccc2)CC1` (centres undefined) [Ifenprodil] was run?
**A.** 99.5 ± 1.3%

**Q.** `CN(C)CCCC1(c2ccc(F)cc2)OCc2cc(C#N)ccc21` (centres undefined) [Citalopram] was tested. Which cell viability did it give?
**A.** 102 ± 1.4%

**Q.** Which cell viability does the source give for `CN1CC(=O)N2[C@H](c3ccc4c(c3)OCO4)c3[nH]c4ccccc4c3C[C@@H]2C1=O` here?
**A.** 107 ± 1.3%
